A selection: hits, their analogues and other compounds. The true share with any hit is near 13%.
HSD17B inhib – blocks hydroxysteroid 17-beta dehydrogenase activity; recombinant HSD17B10, NADH fluorescence kinetic; Q99714; AID 893; 7.6% of 75,000 active; Potency, µM (top dose mostly 57.1 µM), for the others: at the top dose activity change, negative = inhibition, most hits filed as inhibitors;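 also: the protocol describes HADH2 (HSD17B10) and not the HSD17B4 of the title; potency is read from the fitted curve at half-maximal effect; % is scaled to controls: 0 for no effect and ±100 for the full control effect; nearly all actives have a fitted effect of over 70% in size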
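His-tagged E. coli-expressed HADH2 at 20 nM in 100 mM Tris-HCl pH 9.0 with 0.01 % Tween-20, preincubated 15 min with compound at room temperature. Reaction with 1 mM NAD+ and 90 uM beta-hydroxybutyryl coenzyme A; NADH fluorescence (360/450 nm) read kinetically over 4 min, last minus first point.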
A350 fluor – compound fluoresces in the Alexa 350 spectral region; Compound autofluorescence, 340/450 nm, Alexa 350 dye-equivalents; hits give high values; max dye-equivalent concentration, M; 11% of 59,000 active; AID 590; in the data active = max dye-equivalent concentration above about 10 nM; inconclusive = mostly about 1.1 nM to 9.6 nM
AID923 – qHTS Assay for Allosteric/Competitive Inhibitors of Caspase-1: Spectroscopic Profiling in AFC Spectral Region | compound fluorescence, AFC spectral region (405/520 nm) | AID 923, 2007 | 1.1% of 75,000 active | Potency, µM (top dose mostly 57.5 µM), for inactives: top-dose fluorescence increase, usual class: activators; also: potency is read from the fitted curve at half-maximal effect; 0% is about no effect
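Titrations up to 57 uM read every 20 sec for 3 min (405/520 nm) with 50 nM caspase 1 and 5 uM Ac-WEHD-AFC, pH 7.5 HEPES buffer. Fluorescence-vs-time intercept gave baseline, scaled against on-plate AFC standard.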
4MU fluor – compounds fluorescent in 4-MU spectral region; compound autofluorescence, 340/450 nm, 4-MU equivalents; hits give high values; max dye-equivalent concentration, M; 11% of 59,000 active; AID 589; in the data active = max dye-equivalent concentration above about 10 nM; inconclusive = mostly about 1.1 nM to 9.6 nM
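Intrinsic fluorescence at 340/450 nm (ex/em) was read after 15 min at room temperature in pH 8.0, 100 mM Tris. Each compound concentration expressed as 4-MU-equivalent concentration from a six-point 4-MU standard series on each plate.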
HADH2 inh – blocks human hydroxyacyl-CoA dehydrogenase type II; 3.4% of 73,000 active; Potency, µM (highest dose often 57.1 µM), inactives show at the top dose activity change, negative = inhibition, usual class: inhibitors; AID 886; recombinant HADH2, NADH fluorescence, beta-hydroxybutyryl-CoA; Q99714; also: potency is read from the fitted curve at half-maximal effect; % is scaled to controls: 0 for no effect and ±100 for the full control effect; nearly all actives have a fitted effect of over 60% in size
Target sequence (Q99714 whole entry, looked up, one chain of several): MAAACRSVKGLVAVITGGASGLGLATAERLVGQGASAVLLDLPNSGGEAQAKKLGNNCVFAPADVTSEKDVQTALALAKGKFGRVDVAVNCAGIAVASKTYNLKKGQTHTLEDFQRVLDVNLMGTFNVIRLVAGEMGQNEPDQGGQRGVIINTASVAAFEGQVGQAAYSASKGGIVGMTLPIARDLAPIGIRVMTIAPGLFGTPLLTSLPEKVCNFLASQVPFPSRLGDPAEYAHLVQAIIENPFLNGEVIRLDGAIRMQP
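Read-out: 360 nm excitation, 450 nm emission, kinetic over 4 min. Conditions: His-tagged human HADH2 20 nM, pH 9.0 Tris with Tween-20, 1 mM NAD+, 90 uM beta-hydroxybutyryl-CoA.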
The depositor's hits bear a star; i = inactive; u = inconclusive; x = not tested or not shown; ! = not active in a repeat; [ ] = remark or other dose. Unless noted, calls follow the shape of the dose curve; as a rule, active = well fitted curve in the direction sought with a large enough effect; inconclusive = small, poorly fitted or top-dose-only effect, or another doubt; inactive = no such curve, though single readings can be large; an effect the other way counts as inactive or inconclusive.

SMILES	HSD17B inhib	A350 fluor	AID923	4MU fluor	HADH2 inh
CCOC(=O)CNC(=O)CSc1ncnc2c1cnn2-c1ccc(C)cc1	-170%	i	1%	i	11%
COc1ccc2cc(C(=O)N3CCCCCC3)sc(=O)c2c1OC	-2%	u	3%	u	-6%
Cc1cc(N2CCOCC2)nc2ccc(Cc3ccc4nc(N5CCOCC5)cc(C)c4c3)cc12	-8%[11.4 µM]	2.9e-08M*	-1%[11.5 µM]	2.7e-08M*	-2%[11.4 µM]
CCC(C)NC(=O)CCC(=O)Nc1ccc2nc(N3CCOCC3)cc(C)c2c1 (stereo not drawn)	32µM*	1.5e-06M*	1%	1.5e-06M*	0%
COc1cccc(-c2cc(C(F)(F)F)nc(NCc3ccco3)n2)c1	25µM*	u	1%	u	-24%
CC(=O)NS(=O)(=O)c1ccc(N)cc1	2%	2.6e-08M*!	-5%	2.3e-08M*!	0%
C=CCn1c(=O)c(C(=O)Nc2ccccc2O)c(O)c2ccccc21	25µM*	3.2e-08M*	8%	3.3e-08M*	41%
COc1cccc(-c2cc(C(F)(F)F)nc(-n3cncn3)n2)c1	-28%	1.5e-08M*	0%	1.5e-08M*	u
O=C(/C=C/c1ccccc1)OC1CC(O)C2(O)C=CO[C@@H](OC3OC(CO)C(O)C(O)C3O)C12 (stereo partly drawn)	7%	x	0%	x	x
Cc1sc2nc3c(C(=O)N4CCN(c5ncccn5)CC4)cccn3c(=O)c2c1C	7%	2.6e-08M*	1%	2.6e-08M*	0%
c1ccc(C(c2ccccc2)N2CC3(CCNCC3)C2)cc1	-8%	i	2%	i	4%
Cc1cccc(-n2ncc3c(NCc4cccs4)ncnc32)c1	32µM*	i	0%	i	-8%
CCOC(=O)N1CCN(C(=O)c2ccc3c(=O)n(Cc4ccccc4)c(=S)[nH]c3c2)CC1	-5%	i	-1%	i	0%
Nc1nc2c(ncn2C2OC(COC(=O)c3ccccc3)C(OC(=O)c3ccccc3)C2OC(=O)c2ccccc2)c(=O)[nH]1 (stereo not drawn)	1%	x	-1%	x	x
Cc1ccc2c(c1)[nH]c1c(N3CCN(Cc4ccccc4)CC3)ncnc12	u	i	1%	i	-9%
Nc1ccc([N+](=O)[O-])c(N)c1	5%	x	-2%	x	-6%
CCOc1ccccc1NC(=O)CCC(=O)Nc1ccc2nc(N3CCN(C)CC3)cc(C)c2c1	25µM*	2.6e-07M*	-2%	2.3e-07M*	u
O=C(CCCC(=O)N(CC(=O)NC1CCCCC1)Cc1ccc2c(c1)OCO2)Nc1ccccn1	-1%	i	-2%	i	-1%
COc1ccc(CCNC(=O)c2c(O)c3cccc4c3n(c2=O)CC4)cc1	-19%	1.1e-08M*	-1%	1.6e-08M*	-6%
FC(F)(F)c1cc(-c2ccco2)nc(NCc2ccco2)n1	20µM*	u	5%	u	-19%
O=C(NCCNCCO)c1c(O)c2cccc3c2n(c1=O)CCC3	u	u	1%	u	3%
CCOC(=O)N1CCC(NC(=O)c2cn(-c3ccc(OC)cc3)c(=O)c3ccccc23)CC1	1%	i	-1%	i	-9%
O=C(OCC(=O)N1CCc2ccccc21)C1=COCCO1	10%	1.4e-08M*	-2%	u	5%
FC(F)(F)c1cc(-c2ccc3c(c2)OCO3)nc(NCc2ccco2)n1	25µM*	2.6e-08M*	-3%	3.2e-08M*	u
CCOC(=O)C1=C(c2ccccc2)NC(SCC(=O)Nc2ccc(C)cc2)=C(C#N)C1c1ccco1 (stereo not drawn)	59%	3.3e-08M*	3%	3.7e-08M*	-11%
SMILES	HSD17B inhib	A350 fluor	AID923	4MU fluor	HADH2 inh
Cc1cc(N2CCOCC2)nc2ccc(NC(=O)CCC(=O)N3CCC(C)CC3)cc12	16µM*	1e-06M*	2%	1.1e-06M*	25µM*
CCC(C)(C)NC(=O)C(c1ccc(F)cc1)N(Cc1ccco1)C(=O)c1cnccn1 (stereo not drawn)	5%	i	-1%	i	-7%
O=c1cc(CO)occ1O	-1%	i	-1%	i	-18%
COC(=O)CCC(C)C1CCC2C3C(O)C[C@@H]4CC(O)CC[C@@]4(C)C3CC(O)[C@]12C (stereo partly drawn)	-2%	x	-1%	x	x
CCCCOC(=O)Cc1c(O)c2ccccc2[nH]c1=O	u	x	-1%	x	u
C=CCNc1nc(NCc2ccco2)nc(OCC)n1	-16%	i	-1%	i	16%
CCCCCCNC(=O)Cc1c(O)c2ccccc2[nH]c1=O	32µM*	i	4%	i	-13%
c1ccc(-n2ncc3c(NCc4ccccn4)ncnc32)cc1	32µM*	i	-1%	i	-7%
Cc1cc(N2CCN(C)CC2)nc2ccc(NC(=O)c3ccc4c(c3)OCO4)cc12	111%	2.4e-08M*	0%	1.9e-08M*	-13%
O=C(CN(C(=O)CNC(=O)c1ccco1)c1ccc(Cl)c(Cl)c1)NC1CCCCC1	0%	i	0%	i	-4%
Cc1ccccc1OCCCN1C(=O)C(=O)c2cccc(C)c21	16µM*	x	1%	x	-22%
FC(F)(F)c1cc(CN2CCC3(CCNCC3)CC2)cc(C(F)(F)F)c1	-2%	i	0%	i	12%
Cc1ccc2[nH]c3c(N4CCN(Cc5ccccc5)CC4)ncnc3c2c1	x	1.9e-08M*	x	1.6e-08M*	x
COC(=O)c1[nH]c2cccc(Cl)c2c1NC(=O)CN1CCCCC1C (stereo not drawn)	u	i	-2%	i	1%
CCN1CCN(c2cc(C)c3cc(NC(=O)Cc4ccc(OC)c(OC)c4)ccc3n2)CC1	32µM*	x	2%	x	25µM*
CN[C@@H]1[C@H](O[C@H]2[C@@H](O[C@@H]3[C@@H](O)[C@@H](O)[C@@H](N=C(N)N)[C@@H](O)[C@@H]3N=C(N)N)O[C@@H](C)[C@]2(O)CO)O[C@H](CO)[C@@H](O)[C@@H]1O	2%[25.6 µM]	i	-2%[25.7 µM]	i	-2%[25.6 µM]
C[C@@](N)(C(=O)O)c1ccc(P(=O)(O)O)cc1	-6%	x	-3%	x	19%
Cc1ccc(-n2ncc3c(NCCCOC(C)C)ncnc32)c(C)c1	x	3.2e-08M*	x	3.2e-08M*	x
COc1ccc(CNC(=O)c2c(O)c3cccc4c3n(c2=O)CCC4)cc1	-3%	1.3e-08M*	0%	1.1e-08M*	6%
O=C(CN(C(=O)c1ccc2c(c1)OCCO2)c1ccccc1)NCC1CCCO1 (stereo not drawn)	2%	i	0%	i	-8%
CSCC[C@@H]1NC(=O)C/C=C\[C@@H](C)COC(=O)[C@H](C)COC1=O	1%[11.4 µM]	x	-1%[11.5 µM]	x	-6%[11.4 µM]
Cc1ccccc1-c1cncnc1NCc1ccccc1	-10%	i	-1%	i	-28%
O=C(N1CCCC1)n1c(Cc2ccccc2)nc2ccccc21	1%	i	-1%	i	8%
c1ccc2c(c1)nc(Nc1ccc3c(c1)OCO3)c1nnnn12	32µM*	3.1e-08M*	8%	2.9e-08M*	39%

Screens from PubChem BioAssay.
